# Experiments:
# Experiment in all cases: DAPPL (digital affinity profiling via proximity ligation, sequencing); 10 mM Tris-HCl pH 7.5, 50 mM NaCl, 1 mM DTT, 4% glycerol, room temperature, 30 min; GST-TFs on glutathione beads, 16-mer random dsDNA library, 0.1% formaldehyde crosslink after washing; high values mean tight binding
# [1] = biological target: T1, FLI1 (Homo sapiens, UniProt Q01543 1-452); conditions: protein: recombinant; tags: N-terminal GST; dsDNA, one strand shown
# T1 sequence: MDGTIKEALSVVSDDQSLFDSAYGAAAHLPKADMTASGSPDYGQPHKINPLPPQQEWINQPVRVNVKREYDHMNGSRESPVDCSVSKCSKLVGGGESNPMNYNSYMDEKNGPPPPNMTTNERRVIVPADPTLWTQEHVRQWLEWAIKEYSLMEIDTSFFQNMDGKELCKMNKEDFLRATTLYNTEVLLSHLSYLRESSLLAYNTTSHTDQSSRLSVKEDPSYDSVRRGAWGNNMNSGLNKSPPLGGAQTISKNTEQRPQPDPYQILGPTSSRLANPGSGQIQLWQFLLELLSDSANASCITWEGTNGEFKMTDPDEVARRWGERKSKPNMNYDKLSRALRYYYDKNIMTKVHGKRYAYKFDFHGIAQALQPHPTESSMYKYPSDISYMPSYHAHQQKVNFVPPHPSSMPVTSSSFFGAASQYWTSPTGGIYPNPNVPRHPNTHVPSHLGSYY
# Outline: (§1)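 The binding signal reported is, for every hexamer, its read frequency for a factor over its read frequency for the tag-only sample. Reads came from pools of yeast-expressed, GST-fused human transcription factors on glutathione beads, barcoded with DNA and mixed with that sample, which were incubated with 200 nmole of a random double-stranded 16-mer DNA library in Tris/NaCl/DTT/glycerol buffer at room temperature for 30 min. After washing, the pools were crosslinked with 0.1% formaldehyde, proximity-ligated with BsaI/T4 ligase for 1 h at 37 °C, PCR-amplified and sequenced on an Illumina NextSeq500.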
# [2] = biological target: T2, ELK1 (Homo sapiens, UniProt P19419 1-428); conditions: protein: recombinant; tags: N-terminal GST; dsDNA, one strand shown
# T2 sequence: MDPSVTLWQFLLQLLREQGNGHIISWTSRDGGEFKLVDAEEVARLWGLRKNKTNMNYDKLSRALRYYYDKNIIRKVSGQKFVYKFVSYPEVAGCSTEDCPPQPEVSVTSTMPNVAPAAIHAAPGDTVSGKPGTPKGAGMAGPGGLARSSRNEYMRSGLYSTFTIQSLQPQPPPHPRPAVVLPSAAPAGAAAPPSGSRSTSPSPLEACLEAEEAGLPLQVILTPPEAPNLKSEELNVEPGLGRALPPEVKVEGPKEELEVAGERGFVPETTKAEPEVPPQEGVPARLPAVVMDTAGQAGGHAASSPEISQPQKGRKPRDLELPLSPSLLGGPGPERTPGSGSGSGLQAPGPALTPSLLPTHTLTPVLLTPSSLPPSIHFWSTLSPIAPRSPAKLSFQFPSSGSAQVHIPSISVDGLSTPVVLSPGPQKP
# Outline: as §1
# [3] = biological target: T3, GABPA (Homo sapiens, UniProt Q06546 1-454); conditions: protein: recombinant; tags: N-terminal GST; dsDNA, one strand shown
# T3 sequence: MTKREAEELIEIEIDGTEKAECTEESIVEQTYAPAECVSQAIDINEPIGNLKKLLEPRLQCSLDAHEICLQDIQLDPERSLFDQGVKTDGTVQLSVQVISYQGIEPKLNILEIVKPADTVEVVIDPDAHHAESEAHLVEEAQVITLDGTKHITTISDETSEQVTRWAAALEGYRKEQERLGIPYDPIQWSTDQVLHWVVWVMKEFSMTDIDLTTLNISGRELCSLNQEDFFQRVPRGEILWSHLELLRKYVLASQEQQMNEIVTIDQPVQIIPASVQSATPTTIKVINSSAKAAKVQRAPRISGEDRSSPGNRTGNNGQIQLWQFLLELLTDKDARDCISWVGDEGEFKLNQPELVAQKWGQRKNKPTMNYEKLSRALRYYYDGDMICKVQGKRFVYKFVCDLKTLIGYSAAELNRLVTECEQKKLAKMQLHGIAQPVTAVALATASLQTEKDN
# Outline: as §1
# [4] = biological target: T4, ERG (Homo sapiens, UniProt P11308 1-479); conditions: protein: recombinant; tags: N-terminal GST; dsDNA, one strand shown
# T4 sequence: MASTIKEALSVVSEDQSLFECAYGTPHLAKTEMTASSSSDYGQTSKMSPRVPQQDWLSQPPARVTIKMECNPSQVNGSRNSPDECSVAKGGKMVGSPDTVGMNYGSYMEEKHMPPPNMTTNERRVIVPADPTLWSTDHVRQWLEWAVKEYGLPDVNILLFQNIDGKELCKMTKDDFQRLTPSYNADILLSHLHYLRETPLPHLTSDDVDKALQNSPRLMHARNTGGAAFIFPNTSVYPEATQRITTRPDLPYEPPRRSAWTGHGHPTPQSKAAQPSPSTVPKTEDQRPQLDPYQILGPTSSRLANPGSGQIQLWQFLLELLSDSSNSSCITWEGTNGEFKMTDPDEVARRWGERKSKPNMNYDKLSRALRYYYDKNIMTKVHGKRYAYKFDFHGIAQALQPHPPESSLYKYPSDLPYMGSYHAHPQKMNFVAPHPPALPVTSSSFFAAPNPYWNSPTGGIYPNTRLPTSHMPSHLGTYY
# Outline: as §1
# [5] = biological target: ELF1 (Homo sapiens, UniProt P32519 1-619); conditions: protein: recombinant; tags: N-terminal GST; dsDNA, one strand shown
# Sequence of ELF1 (P32519 whole entry): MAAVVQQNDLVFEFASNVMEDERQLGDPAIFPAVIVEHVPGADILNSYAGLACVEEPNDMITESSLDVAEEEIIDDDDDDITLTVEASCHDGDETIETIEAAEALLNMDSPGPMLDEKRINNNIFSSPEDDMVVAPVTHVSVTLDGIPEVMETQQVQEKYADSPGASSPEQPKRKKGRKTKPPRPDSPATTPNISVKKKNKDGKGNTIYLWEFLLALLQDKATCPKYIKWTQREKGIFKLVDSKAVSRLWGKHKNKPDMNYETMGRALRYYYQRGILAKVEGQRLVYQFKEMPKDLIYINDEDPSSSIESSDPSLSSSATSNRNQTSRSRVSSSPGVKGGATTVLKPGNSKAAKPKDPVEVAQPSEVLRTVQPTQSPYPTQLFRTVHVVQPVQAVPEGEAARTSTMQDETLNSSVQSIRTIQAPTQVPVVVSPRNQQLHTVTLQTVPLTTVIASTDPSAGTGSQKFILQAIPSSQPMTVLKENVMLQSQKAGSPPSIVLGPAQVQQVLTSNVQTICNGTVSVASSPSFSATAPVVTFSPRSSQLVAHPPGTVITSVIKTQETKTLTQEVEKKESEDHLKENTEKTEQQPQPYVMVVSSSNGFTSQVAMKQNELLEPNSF
# Outline: as §1
# [6] = biological target: T5, EHF (Homo sapiens, UniProt Q9NZC4 1-300); conditions: protein: recombinant; tags: N-terminal GST; dsDNA, one strand shown
# T5 sequence: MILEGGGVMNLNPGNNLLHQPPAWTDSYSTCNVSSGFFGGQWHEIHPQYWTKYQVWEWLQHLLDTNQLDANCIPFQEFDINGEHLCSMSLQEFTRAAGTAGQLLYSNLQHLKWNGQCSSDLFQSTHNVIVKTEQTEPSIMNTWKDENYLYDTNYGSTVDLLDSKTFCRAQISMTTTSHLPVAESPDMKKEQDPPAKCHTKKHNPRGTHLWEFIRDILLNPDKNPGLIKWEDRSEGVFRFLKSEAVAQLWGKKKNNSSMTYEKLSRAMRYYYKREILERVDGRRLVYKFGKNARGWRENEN
# Outline: as §1
# [7] = biological target: SPI1 (Homo sapiens, UniProt P17947 1-270); conditions: protein: recombinant; tags: N-terminal GST; dsDNA, one strand shown
# Outline: as §1
# [8] = biological target: SPIB (Homo sapiens, UniProt Q01892 1-262); conditions: protein: recombinant; tags: N-terminal GST; dsDNA, one strand shown
# Sequence of SPIB (Q01892 whole entry): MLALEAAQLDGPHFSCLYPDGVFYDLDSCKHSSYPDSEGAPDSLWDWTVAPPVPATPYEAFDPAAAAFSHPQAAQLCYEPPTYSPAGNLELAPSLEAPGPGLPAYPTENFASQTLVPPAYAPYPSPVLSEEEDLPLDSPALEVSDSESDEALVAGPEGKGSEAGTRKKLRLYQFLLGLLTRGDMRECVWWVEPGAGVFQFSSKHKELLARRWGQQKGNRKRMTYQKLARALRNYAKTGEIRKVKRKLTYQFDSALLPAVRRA
# Outline: as §1
# [9] = biological target: T6, ELK3 (Homo sapiens, UniProt P41970 1-407); conditions: protein: recombinant; tags: N-terminal GST; dsDNA, one strand shown
# T6 sequence: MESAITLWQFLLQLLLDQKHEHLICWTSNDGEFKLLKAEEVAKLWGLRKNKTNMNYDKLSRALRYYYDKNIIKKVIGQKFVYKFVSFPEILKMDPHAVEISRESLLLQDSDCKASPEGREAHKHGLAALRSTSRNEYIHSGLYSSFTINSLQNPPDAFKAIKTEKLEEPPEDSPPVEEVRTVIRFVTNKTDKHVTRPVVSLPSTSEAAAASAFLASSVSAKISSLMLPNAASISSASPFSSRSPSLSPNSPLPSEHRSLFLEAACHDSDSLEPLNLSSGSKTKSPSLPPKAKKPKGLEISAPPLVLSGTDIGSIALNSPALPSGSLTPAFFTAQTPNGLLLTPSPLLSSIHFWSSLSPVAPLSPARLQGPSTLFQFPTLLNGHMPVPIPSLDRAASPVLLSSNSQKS
# Outline: as §1
# [10] = biological target: T7, FEV (Homo sapiens, UniProt Q99581 1-238); conditions: protein: recombinant; tags: N-terminal GST; dsDNA, one strand shown
# T7 sequence: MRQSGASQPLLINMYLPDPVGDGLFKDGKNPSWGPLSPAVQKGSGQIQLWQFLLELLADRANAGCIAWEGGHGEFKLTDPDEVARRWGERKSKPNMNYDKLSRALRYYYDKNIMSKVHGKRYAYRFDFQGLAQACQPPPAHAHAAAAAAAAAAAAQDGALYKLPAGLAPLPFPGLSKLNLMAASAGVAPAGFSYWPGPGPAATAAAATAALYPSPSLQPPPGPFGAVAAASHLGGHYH
# Outline: as §1
# [11] = biological target: ETV5 (Homo sapiens, UniProt P41161 1-510); conditions: protein: recombinant; tags: N-terminal GST; dsDNA, one strand shown
# Sequence of ETV5 (P41161 whole entry): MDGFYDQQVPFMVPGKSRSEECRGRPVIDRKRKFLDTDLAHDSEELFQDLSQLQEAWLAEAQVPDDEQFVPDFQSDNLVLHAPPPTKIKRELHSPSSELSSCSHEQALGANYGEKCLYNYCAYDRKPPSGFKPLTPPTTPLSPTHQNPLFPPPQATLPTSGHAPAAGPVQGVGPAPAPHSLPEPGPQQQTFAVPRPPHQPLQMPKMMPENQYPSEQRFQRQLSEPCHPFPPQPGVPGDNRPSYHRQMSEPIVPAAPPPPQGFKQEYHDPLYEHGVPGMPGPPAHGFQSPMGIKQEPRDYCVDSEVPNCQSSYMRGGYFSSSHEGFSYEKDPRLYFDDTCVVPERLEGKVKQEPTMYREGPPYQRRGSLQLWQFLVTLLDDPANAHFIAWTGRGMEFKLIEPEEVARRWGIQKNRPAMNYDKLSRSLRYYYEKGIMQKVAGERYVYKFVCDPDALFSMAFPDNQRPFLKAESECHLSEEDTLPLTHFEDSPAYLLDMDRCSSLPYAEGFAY
# Outline: as §1
# [12] = biological target: HSF1 (Homo sapiens, UniProt Q00613 1-529); conditions: protein: recombinant; tags: N-terminal GST; chain copies: 3; dsDNA, one strand shown
# Sequence of HSF1 (Q00613 whole entry): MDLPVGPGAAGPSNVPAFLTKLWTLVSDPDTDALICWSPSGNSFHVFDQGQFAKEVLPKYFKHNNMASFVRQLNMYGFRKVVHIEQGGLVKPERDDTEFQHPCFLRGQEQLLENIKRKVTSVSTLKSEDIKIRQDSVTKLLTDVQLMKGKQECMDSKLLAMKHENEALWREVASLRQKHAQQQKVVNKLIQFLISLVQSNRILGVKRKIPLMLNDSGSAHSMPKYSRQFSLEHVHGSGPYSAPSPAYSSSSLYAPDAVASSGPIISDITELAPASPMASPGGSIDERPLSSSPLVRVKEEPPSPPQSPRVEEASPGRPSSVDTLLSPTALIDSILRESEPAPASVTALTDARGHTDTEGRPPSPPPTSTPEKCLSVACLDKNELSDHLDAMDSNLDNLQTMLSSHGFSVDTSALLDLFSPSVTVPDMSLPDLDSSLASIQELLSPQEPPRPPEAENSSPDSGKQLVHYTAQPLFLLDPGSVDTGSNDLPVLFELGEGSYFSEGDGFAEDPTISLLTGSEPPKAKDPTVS
# Outline: as §1
# [13] = biological target: T8, SPIC (Homo sapiens, UniProt Q8N5J4 1-248); conditions: protein: recombinant; tags: N-terminal GST; dsDNA, one strand shown
# T8 sequence: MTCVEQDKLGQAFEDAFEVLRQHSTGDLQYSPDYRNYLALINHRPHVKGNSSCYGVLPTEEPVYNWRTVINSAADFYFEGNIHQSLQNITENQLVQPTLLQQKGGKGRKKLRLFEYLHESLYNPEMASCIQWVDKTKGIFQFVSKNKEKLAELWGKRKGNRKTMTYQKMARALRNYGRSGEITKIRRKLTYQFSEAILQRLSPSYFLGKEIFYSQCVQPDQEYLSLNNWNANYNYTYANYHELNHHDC
# Outline: as §1
# [14] = biological target: ELF4 (Homo sapiens, UniProt Q99607 1-663); conditions: protein: recombinant; tags: N-terminal GST; dsDNA, one strand shown
# Sequence of ELF4 (Q99607 whole entry): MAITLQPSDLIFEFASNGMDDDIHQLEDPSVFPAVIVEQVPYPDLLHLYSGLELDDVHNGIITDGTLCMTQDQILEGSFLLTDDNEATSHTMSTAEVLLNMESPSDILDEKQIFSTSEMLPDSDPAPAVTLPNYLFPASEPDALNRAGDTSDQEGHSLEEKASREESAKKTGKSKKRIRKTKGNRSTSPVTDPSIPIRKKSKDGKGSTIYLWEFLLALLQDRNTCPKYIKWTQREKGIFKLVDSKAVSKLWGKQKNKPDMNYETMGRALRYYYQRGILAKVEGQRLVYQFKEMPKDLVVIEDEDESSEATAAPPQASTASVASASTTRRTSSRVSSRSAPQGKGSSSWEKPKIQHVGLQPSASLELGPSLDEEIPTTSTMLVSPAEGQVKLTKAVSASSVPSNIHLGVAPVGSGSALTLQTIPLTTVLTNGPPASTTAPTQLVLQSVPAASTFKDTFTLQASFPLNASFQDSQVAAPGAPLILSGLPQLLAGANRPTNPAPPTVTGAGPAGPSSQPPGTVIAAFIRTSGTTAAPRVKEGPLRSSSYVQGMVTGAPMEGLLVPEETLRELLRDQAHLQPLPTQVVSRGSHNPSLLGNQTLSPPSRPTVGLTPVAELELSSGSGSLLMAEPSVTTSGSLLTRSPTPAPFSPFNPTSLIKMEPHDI
# Outline: as §1
# [15] = biological target: T9, ELK4 (Homo sapiens, UniProt P28324-2 1-405); conditions: protein: recombinant; tags: N-terminal GST; dsDNA, one strand shown
# T9 sequence: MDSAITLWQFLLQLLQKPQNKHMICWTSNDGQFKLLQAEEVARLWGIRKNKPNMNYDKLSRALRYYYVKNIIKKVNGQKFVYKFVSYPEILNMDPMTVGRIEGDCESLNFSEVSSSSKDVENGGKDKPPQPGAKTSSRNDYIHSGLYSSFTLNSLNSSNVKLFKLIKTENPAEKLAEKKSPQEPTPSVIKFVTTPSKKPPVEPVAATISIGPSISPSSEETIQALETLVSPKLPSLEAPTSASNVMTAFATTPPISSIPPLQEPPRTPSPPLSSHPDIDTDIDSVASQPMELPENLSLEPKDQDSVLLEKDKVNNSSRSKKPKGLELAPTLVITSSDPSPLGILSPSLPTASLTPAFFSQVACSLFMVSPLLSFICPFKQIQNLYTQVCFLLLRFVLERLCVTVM
# Outline: as §1
# [16] = biological target: T10, ETV2 (Homo sapiens, UniProt O00321 1-342); conditions: protein: recombinant; tags: N-terminal GST; dsDNA, one strand shown
# T10 sequence: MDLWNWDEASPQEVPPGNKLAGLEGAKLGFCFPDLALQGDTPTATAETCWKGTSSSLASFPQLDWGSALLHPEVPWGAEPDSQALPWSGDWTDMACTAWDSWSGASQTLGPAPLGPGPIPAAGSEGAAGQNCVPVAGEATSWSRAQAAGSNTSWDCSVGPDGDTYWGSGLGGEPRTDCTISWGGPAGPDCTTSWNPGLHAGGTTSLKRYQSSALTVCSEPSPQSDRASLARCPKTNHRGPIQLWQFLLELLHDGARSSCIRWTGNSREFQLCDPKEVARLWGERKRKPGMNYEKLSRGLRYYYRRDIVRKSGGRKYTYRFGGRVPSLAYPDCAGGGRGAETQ
# Outline: as §1
# [17] = biological target: T11, ELF3 (Homo sapiens, UniProt P78545 1-371); conditions: protein: recombinant; tags: N-terminal GST; dsDNA, one strand shown
# T11 sequence: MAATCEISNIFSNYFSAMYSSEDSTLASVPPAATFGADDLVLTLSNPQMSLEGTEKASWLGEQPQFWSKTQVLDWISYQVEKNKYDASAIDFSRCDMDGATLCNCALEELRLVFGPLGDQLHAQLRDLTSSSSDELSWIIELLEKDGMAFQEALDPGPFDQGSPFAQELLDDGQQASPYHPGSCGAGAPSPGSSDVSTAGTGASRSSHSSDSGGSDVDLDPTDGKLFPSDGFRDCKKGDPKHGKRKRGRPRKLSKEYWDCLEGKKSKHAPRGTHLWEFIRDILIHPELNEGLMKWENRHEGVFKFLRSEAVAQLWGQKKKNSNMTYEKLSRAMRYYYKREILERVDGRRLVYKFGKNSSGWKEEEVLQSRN
# Outline: as §1
sequence,measurement,setting,value
CTGGGT,binding signal,[1],"1.21 fold enrichment (6-mer frequency, TF over GST control)"
same,binding signal,[2],"1.1 fold enrichment (6-mer frequency, TF over GST control)"
same,binding signal,[3],"1.18 fold enrichment (6-mer frequency, TF over GST control)"
same,binding signal,[4],"1.12 fold enrichment (6-mer frequency, TF over GST control)"
same,binding signal,[5],"1.17 fold enrichment (6-mer frequency, TF over GST control)"
same,binding signal,[6],"1.12 fold enrichment (6-mer frequency, TF over GST control)"
same,binding signal,[7],"1.13 fold enrichment (6-mer frequency, TF over GST control)"
same,binding signal,[8],"1.09 fold enrichment (6-mer frequency, TF over GST control)"
same,binding signal,[9],"1.1 fold enrichment (6-mer frequency, TF over GST control)"
same,binding signal,[10],"1.06 fold enrichment (6-mer frequency, TF over GST control)"
same,binding signal,[11],"1.05 fold enrichment (6-mer frequency, TF over GST control)"
same,binding signal,[12],"1.04 fold enrichment (6-mer frequency, TF over GST control)"
same,binding signal,[13],"1.17 fold enrichment (6-mer frequency, TF over GST control)"
same,binding signal,[14],"1.13 fold enrichment (6-mer frequency, TF over GST control)"
same,binding signal,[15],"1.2 fold enrichment (6-mer frequency, TF over GST control)"
same,binding signal,[16],"1.22 fold enrichment (6-mer frequency, TF over GST control)"
same,binding signal,[17],"1.12 fold enrichment (6-mer frequency, TF over GST control)"

# — publication PMC7862700, “An all-to-all approach to the identification of sequence-specific readers for epigenetic DNA modifications on cytosine”
